Inconclusive results are not listed. A call without a number means that no potency is given here. Calls of active or inactive are those of the source. Unless noted, calls come from the whole dose curve; as a rule, active = well fitted curve in the direction sought with a large enough effect; inconclusive = small, poorly fitted or top-dose-only effect, or another doubt; inactive = no such curve, though single readings can be large; an effect the other way counts as inactive or inconclusive.
Legend:
[1] = target: T1, Tyrosine-protein phosphatase non-receptor type substrate 1 (Homo sapiens) + Leukocyte surface antigen CD47 (Homo sapiens) (UniProt P78324+Q08722); assay: CD47-SIRPalpha protein protein interaction - LANCE assay qHTS validation (AID 1347057; active = well fitted curve in the direction sought with a large enough effect in the signal ratio, with a control signal flat, not every such curve was filed as active; the % refers to the signal ratio; note: series mostly up to about 38 µM)
T1 sequence (P78324 whole entry, looked up): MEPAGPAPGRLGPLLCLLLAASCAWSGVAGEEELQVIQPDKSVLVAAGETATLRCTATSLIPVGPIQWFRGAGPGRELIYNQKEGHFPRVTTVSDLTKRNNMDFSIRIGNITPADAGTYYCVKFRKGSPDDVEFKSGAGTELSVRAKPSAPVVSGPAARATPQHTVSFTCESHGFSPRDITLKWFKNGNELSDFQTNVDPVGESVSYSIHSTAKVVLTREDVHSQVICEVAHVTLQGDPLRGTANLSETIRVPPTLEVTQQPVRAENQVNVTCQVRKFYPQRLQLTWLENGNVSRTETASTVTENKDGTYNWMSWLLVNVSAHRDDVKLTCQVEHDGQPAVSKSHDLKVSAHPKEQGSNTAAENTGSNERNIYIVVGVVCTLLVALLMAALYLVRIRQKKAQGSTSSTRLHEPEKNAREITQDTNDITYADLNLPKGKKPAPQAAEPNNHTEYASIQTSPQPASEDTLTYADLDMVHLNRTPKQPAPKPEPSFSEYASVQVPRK
T1 sequence (Q08722 whole entry, looked up): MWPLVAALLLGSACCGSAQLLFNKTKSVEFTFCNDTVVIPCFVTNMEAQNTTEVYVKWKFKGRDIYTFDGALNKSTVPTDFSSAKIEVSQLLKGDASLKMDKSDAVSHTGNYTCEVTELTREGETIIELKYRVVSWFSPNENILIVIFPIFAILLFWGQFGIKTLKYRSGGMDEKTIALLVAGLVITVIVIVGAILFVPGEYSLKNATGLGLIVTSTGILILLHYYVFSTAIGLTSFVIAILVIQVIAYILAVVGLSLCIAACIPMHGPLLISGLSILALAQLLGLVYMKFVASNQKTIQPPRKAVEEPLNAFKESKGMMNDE
In short: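 First, His-tagged CD47 and Eu-labelled anti-His antibody met the compound for 30 min; next, site-specifically biotinylated SIRPalpha was added for 30 min; finally streptavidin-APC was added before reading the TR-FRET ratio.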

[2] = target: T1, Tyrosine-protein phosphatase non-receptor type substrate 1 (Homo sapiens) + Leukocyte surface antigen CD47 (Homo sapiens); assay: CD47-SIRPalpha protein protein interaction - Alpha assay qHTS validation (AID 1347059);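 note: bead proximity luminescence from CD47 binding SIRPalpha after compound preincubation with SIRPalpha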
In short: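 Binding is measured by AlphaScreen proximity: Ni-NTA acceptor beads capture His-CD47, streptavidin donor beads capture biotin-SIRPalpha. Each of three additions (SIRPalpha with compound, CD47, beads) incubates 30 min at room temperature protected from light.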

[3] = qHTS of pediatric cancer cell lines to identify multiple opportunities for drug repurposing: Primary screen for SJ-GBM2 cells (AID 1347091); note: potency is the fitted concentration of half-maximal effect
In short: (§1)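 Cell viability, CellTiter-Glo luminescence; 500-1,000 cells/well, 8- or 11-point titration, 48 h compound exposure at 37 degrees C, 5% CO2. Controls: DMSO neutral, bortezomib 2.3 µM final as positive.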

[4] = qHTS of pediatric cancer cell lines to identify multiple opportunities for drug repurposing: Primary screen for SK-N-MC cells (AID 1347093); note: potency is the fitted concentration of half-maximal effect
In short: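 Metabolically active cells were quantified by ATP-dependent luminescence (CellTiter-Glo, 15 min at room temperature) following 48 h treatment. Cells had been plated at 500-1,000 per well and settled for 5 h beforehand.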

[5] = qHTS of pediatric cancer cell lines to identify multiple opportunities for drug repurposing: Primary screen for BT-37 cells (AID 1347094); note: potency is the fitted concentration of half-maximal effect
In short: (§2)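 Plated cells (500-1,000 per well, growth media) were allowed to settle for 5 hours, treated with compound dilutions for 48 hours, then lysed with CellTiter-Glo for 15 min at room temperature before luminescence reading.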

[6] = qHTS of pediatric cancer cell lines to identify multiple opportunities for drug repurposing: Primary screen for NB-EBc1 cells (AID 1347095); note: potency is the fitted concentration of half-maximal effect
In short: as §2

[7] = qHTS of pediatric cancer cell lines to identify multiple opportunities for drug repurposing: Primary screen for U-2 OS cells (AID 1347096); note: nearly all actives have a fitted effect of over 50% in size; note: potency is the fitted concentration of half-maximal effect
In short: (§3)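 Cells (500-1,000/well) rested 5 h, then received compounds for 48 h; metabolically active cells were measured by CellTiter-Glo luminescence. Final concentrations spanned up to 46 µM (MIPE, 11-point) or 0.59 nM-46 µM (NPC, 8-point) in primary screens, 11-point in follow-ups.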

[8] = qHTS of pediatric cancer cell lines to identify multiple opportunities for drug repurposing: Primary screen for Saos-2 cells (AID 1347097); note: nearly all actives have a fitted effect of over 40% in size; note: potency is the fitted concentration of half-maximal effect
In short: as §2

[9] = qHTS of pediatric cancer cell lines to identify multiple opportunities for drug repurposing: Primary screen for LAN-5 cells (AID 1347100); note: potency is the fitted concentration of half-maximal effect
In short: as §3

[10] = qHTS of pediatric cancer cell lines to identify multiple opportunities for drug repurposing: Primary screen for Rh18 cells (AID 1347102); note: nearly all actives have a fitted effect of over 65% in size; note: potency is the fitted concentration of half-maximal effect
In short: as §3

[11] = qHTS of pediatric cancer cell lines to identify multiple opportunities for drug repurposing: Primary screen for OHS-50 cells (AID 1347103); note: nearly all actives have a fitted effect of over 40% in size; note: potency is the fitted concentration of half-maximal effect
In short: as §3

[12] = qHTS of pediatric cancer cell lines to identify multiple opportunities for drug repurposing: Primary screen for RD cells (AID 1347104); note: nearly all actives have a fitted effect of over 55% in size; note: potency is the fitted concentration of half-maximal effect
In short: as §2

[13] = qHTS of pediatric cancer cell lines to identify multiple opportunities for drug repurposing: Primary screen for TC32 cells (AID 1347089); note: nearly all actives have a fitted effect of over 60% in size; note: potency is the fitted concentration of half-maximal effect
In short: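 In the primary qHTS, MIPE compounds were tested at 11 concentrations (0.78 nM to 46 µM) and NPC compounds at 8 (0.59 nM to 46 µM) on TC32 cells for 48 h. CellTiter-Glo luminescence gave viability.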

[14] = qHTS of pediatric cancer cell lines to identify multiple opportunities for drug repurposing: Primary screen for DAOY cells (AID 1347090); note: nearly all actives have a fitted effect of over 55% in size; note: potency is the fitted concentration of half-maximal effect
In short: as §1

[15] = qHTS of pediatric cancer cell lines to identify multiple opportunities for drug repurposing: Primary screen for A673 cells (AID 1347092); note: nearly all actives have a fitted effect of over 45% in size; note: potency is the fitted concentration of half-maximal effect
In short: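 48 h compound exposure, A673, 500-1,000 cells/well, 37 degrees C/5% CO2. MIPE: 11-point, 0.78 nM-46 µM; NPC: 8-point, 0.59 nM-46 µM (final). Readout CellTiter-Glo luminescence after 15 min RT.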

[16] = qHTS of pediatric cancer cell lines to identify multiple opportunities for drug repurposing: Primary screen for SK-N-SH cells (AID 1347098); note: nearly all actives have a fitted effect of over 65% in size; note: potency is the fitted concentration of half-maximal effect
In short: as §3

[17] = qHTS of pediatric cancer cell lines to identify multiple opportunities for drug repurposing: Primary screen for NB1643 cells (AID 1347099); note: nearly all actives have a fitted effect of over 50% in size; note: potency is the fitted concentration of half-maximal effect
In short: as §2

[18] = qHTS of pediatric cancer cell lines to identify multiple opportunities for drug repurposing: Primary screen for MG 63 (6-TG R) cells (AID 1347105); note: nearly all actives have a fitted effect of over 50% in size; note: potency is the fitted concentration of half-maximal effect
In short: as §2

[19] = NS1 protein of Zika virus - qHTS assay to identify small molecule inhibitors in human HEK 293 cells (AID 1347053); note: series mostly up to about 46 µM; nearly all actives have a fitted effect of over 55% in size
In short: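 Following 20 h seeding, HEK 293 cells took compound, then 1 h later ZIKV MR766 (MOI = 0.5). Incubation ran 24 h at 37 C before TR-FRET detection of NS1; a drop in signal indicates inhibition.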

[20] = qHTS of pediatric cancer cell lines to identify multiple opportunities for drug repurposing: Primary screen for BT-12 cells (AID 1347101); note: nearly all actives have a fitted effect of over 25% in size; note: potency is the fitted concentration of half-maximal effect
In short: as §3

SMILES	outcome [1]	outcome [2]	Potency [3]	Potency [4]	Potency [5]	Potency [6]	Potency [7]	Potency [8]	Potency [9]	Potency [10]	Potency [11]	Potency [12]	Potency [13]	Potency [14]	Potency [15]	Potency [16]	Potency [17]	Potency [18]	Potency [19]	Potency [20]
COc1cccc(-c2cc(=O)c3ccccc3o2)c1N	inactive	inactive	inactive	0.662 µM (active)	inactive	inactive	inactive	inactive	inactive	inactive	inactive	13.2 µM (active)	–	–	–	–	–	–	–	–
CO[C@H]1C=CO[C@@]2(C)Oc3c(C)c(O)c4c(O)c(c5c(c4c3C2=O)NC2(CCN(CC(C)C)CC2)N=5)=NC(=O)C(C)=CC=C[C@H](C)[C@H](O)[C@@H](C)[C@@H](O)[C@@H](C)[C@H](OC(C)=O)[C@H]1C	–	–	inactive	inactive	inactive	inactive	inactive	inactive	–	inactive	–	inactive	inactive	inactive	inactive	inactive	inactive	inactive	–	–
CC(C)[C@H](CO)Nc1nc(Nc2ccc(C(=O)O)c(Cl)c2)c2ncn(C(C)C)c2n1	–	–	–	–	–	23.5 µM (active)	inactive	18.7 µM (active)	–	inactive	–	–	–	–	–	–	–	–	inactive	–
C[C@H](NC(=O)c1sccc1OCc1ccc(Cl)cc1)c1ccccc1	–	–	inactive	13.2 µM (active)	27.3 µM (active)	–	inactive	–	–	inactive	12.2 µM (active)	29.6 µM (active)	inactive	18.7 µM (active)	23.5 µM (active)	inactive	23.5 µM (active)	–	–	19.3 µM (active)
O=c1cc(-c2ccccc2)oc2cc(O)c(O)c(O)c12	–	–	inactive	inactive	–	inactive	–	18.7 µM (active)	–	–	–	inactive	inactive	inactive	inactive	inactive	inactive	inactive	–	–
O=C1C[C@@H](c2ccc(O)cc2)Oc2cc(O)cc(O)c21	–	–	inactive	inactive	inactive	inactive	inactive	–	–	inactive	inactive	inactive	inactive	inactive	inactive	inactive	–	inactive	–	–
CO[C@@H](C(=O)N1Cc2[nH]nc(NC(=O)c3ccc(N4CCN(C)CC4)cc3)c2C1)c1ccccc1	–	–	0.187 µM (active)	0.118 µM (active)	–	–	18.7 µM (active)	0.833 µM (active)	0.0372 µM (active)	0.935 µM (active)	–	5.26 µM (active)	–	–	5.9 µM (active)	2.15 µM (active)	0.118 µM (active)	1.48 µM (active)	inactive	–
COc1ccc(Cc2nccc3cc(OC)c(OC)cc23)cc1OC	inactive	inactive	–	–	–	–	–	–	–	–	–	–	–	–	–	–	–	–	–	–
CC1=C(/C=C/C(C)=C/C=C/C(C)=C/C(=O)Nc2ccc(O)cc2)C(C)(C)CCC1	inactive	–	–	6.68 µM (active)	15.5 µM (active)	–	26.6 µM (active)	23.7 µM (active)	–	–	15.5 µM (active)	26.6 µM (active)	–	–	6.68 µM (active)	–	–	–	–	7.77 µM (active)
c1ccc2c(Cc3c[nH]c4ccccc34)c[nH]c2c1	–	–	–	0.833 µM (active)	–	–	inactive	18.7 µM (active)	–	–	–	14.8 µM (active)	–	3.72 µM (active)	2.35 µM (active)	9.61 µM (active)	–	–	inactive	–
CCCCCN(C)CCC(O)(P(=O)(O)O)P(=O)(O)O	–	–	inactive	–	inactive	inactive	inactive	inactive	–	–	inactive	inactive	inactive	inactive	inactive	inactive	inactive	–	–	inactive
CN1C[C@H]2c3ccccc3Oc3ccc(Cl)cc3[C@@H]2C1	–	–	inactive	inactive	inactive	inactive	inactive	inactive	–	–	21.9 µM (active)	inactive	inactive	inactive	inactive	inactive	inactive	inactive	–	–
CN(C)CCC(c1ccccc1)c1ccccn1 (configuration not stated)	inactive	inactive	inactive	inactive	inactive	inactive	inactive	inactive	inactive	inactive	inactive	inactive	inactive	inactive	inactive	inactive	–	inactive	–	inactive
COc1ccc(-c2nc(N3CCOCC3)c3sc(CN(C)c4ncc(C(=O)NO)cn4)cc3n2)cn1	–	–	0.0066 µM (active)	0.001 µM (active)	0.0069 µM (active)	0.001 µM (active)	0.0118 µM (active)	0.0066 µM (active)	0.001 µM (active)	–	0.0011 µM (active)	0.0166 µM (active)	0.0415 µM (active)	0.0118 µM (active)	0.0935 µM (active)	0.0341 µM (active)	0.001 µM (active)	0.0296 µM (active)	–	0.0086 µM (active)
CC(=O)O[C@]1(C(C)=O)CC[C@H]2[C@@H]3C=C(Cl)C4=CC(=O)[C@@H]5C[C@@H]5[C@]4(C)[C@H]3CC[C@@]21C	inactive	inactive	inactive	–	–	inactive	inactive	26.6 µM (active)	inactive	–	34.7 µM (active)	–	inactive	–	–	–	inactive	inactive	–	12.3 µM (active)
